Sampled rows, rich in hits. Any-hit rate of the full collection: about 0.5%.
E coli growth-1 – E. coli growth inhibition, primary screen, OD600; Escherichia coli growth, 23 h; active compounds read low; 0.21% of 330,000 active; AID 1053175, 2014; OD600 absorbance (concentration not given with the values);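 active = OD600 absorbance below the run mean of sample wells minus 3.6 SD, in any replicate, cut at about 0.56 in these data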
E coli growth-2 – E. coli V3065 growth inhibition, primary screen, counter-screen for AddAB inhibitor project, absorbance, OD600; 18 h; inhibition, % at 11.9 µM; 0.27% of 330,000 active; AID 449728, 2010;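 active = inhibition above the campaign's mean inhibition across all tested compounds plus 3 SD, cut at about 9.9% in these data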;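 note: uninfected addAB+ strain grown without phage in ampicillin broth; 0% = DMSO wells and 100% = ciprofloxacin 0.95 µg/ml wells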
AddAB inh – growth inhibition of E. coli expressing H. pylori AddAB, primary screen, AddAB inhibitor project, absorbance | inhibition, % at 11.9 µM | 0.29% of 330,000 active; in the data active = inhibition above about 12%;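 note: 0% = vehicle wells of infected cells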
Tat transport – E. coli Tat export inhibitors, primary screen, MC4100, TorA-mCherry reporter, fluorescence, single point; inhibition, % at 10 µM; 0.036% of 340,000 active;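 active = mean replicate inhibition at least 50% and at least half of replicates individually reaching 50%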;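 note: exported cargo escapes ClpAP degradation while cytoplasmic cargo is degraded and loses fluorescence; 0% = median of neutral control wells and 100% = median of NaSCN control wells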
phage Ecoli inh – growth loss of phage-infected E. coli, primary screen, RecBCD inhibitor project, absorbance, with phage, HTS | inhibition, % at 11.9 µM | 0.26% of 360,000 active | AID 651602, 2012; in the data active = inhibition above about 11%
AddAB conf – growth loss of phage-infected E. coli expressing H. pylori AddAB, confirmation, AddAB inhibitor project, absorbance, E. coli V3065, T4 phage, triplicate | shares compounds with AddAB inh | OD; T4 phage with gene 2 nonsense mutations | inhibition, % at 11.9 µM | 64% of 880 active;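 active = mean inhibition above a set limit taken from the earlier primary screen, cut at about 13% in these data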;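 note: higher means less bacterial growth since AddAB block lets phage replicate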
RecBCD counter – growth loss of RecBCD+ E. coli with mutant T4 phage, counter-screen for AddAB inhibitor project, absorbance, V66 E. coli. shares compounds with AddAB inh. 73% of 880 active. OD growth. AID 488955, 2010. inhibition, % at 11.9 µM;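 active = mean inhibition above the mean of solvent-only control wells plus 3 SD, cut at about 4% in these data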;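 note: optical density read after an 18 h incubation at 37 °C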
bact viab count – bacterial viability inhibition counter-screen, confirmation, counter-screen for AddAB inhibitor project, absorbance; shares compounds with AddAB inh; absorbance (AddAB counterscreen); inhibition, % at 11.9 µM; 35% of 880 active; AID 488956, 2010; in the data active = inhibition above about 25%
RecBCD conf – growth loss of phage-infected RecBCD+ E. coli, confirmation, RecBCD inhibitor project, absorbance, E. coli V66, T4 gene 2 phage; inhibition, % at 11.9 µM; shares compounds with phage Ecoli inh; AID 651982, 2013; E. coli V66 + T4 2- phage, growth OD; 45% of 890 active;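 active = mean inhibition over triplicates exceeding the hit threshold derived in the original primary screen, cut at about 11% in these data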
Ecoli viability – E. coli viability inhibition, counter-screen for RecBCD inhibitor project, absorbance, high throughput. absorbance (OD) growth. inhibition, % at 11.9 µM. 29% of 890 active. shares compounds with phage Ecoli inh; in the data active = inhibition above about 20%;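 note: E. coli strain V66 grown with compound alone and no phage infection; 0% = bacteria with DMSO vehicle only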
AddAB counter – growth loss of phage-infected AddAB-carrying E. coli, confirmation, counter-screen for RecBCD inhibitor project, absorbance, E. coli V3065, T4 phage; shares compounds with phage Ecoli inh; E. coli expressing H. pylori AddAB + T4 phage, OD growth; gene 2 mutant T4, recBCD-deleted host; inhibition, % at 11.9 µM; 45% of 890 active;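 active = mean inhibition above the solvent-only control wells' mean plus 3 SD, cut at about 22% in these data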;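 note: higher means less bacterial growth from phage killing when AddAB is blocked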
Starred values were filed as active, the others as inactive; i = inactive; · = not tested or not shown; ! = not confirmed by another sample.

SMILES	E coli growth-1	E coli growth-2	AddAB inh	Tat transport	phage Ecoli inh	AddAB conf	RecBCD counter	bact viab count	RecBCD conf	Ecoli viability	AddAB counter
O=C(NC(NC(=S)Nc1ccc(Cl)c(Cl)c1)C(Cl)(Cl)Cl)c1ccco1 (stereo unspecified)	0.62	14*	14*	-31	14*	20*	13*	14	8	10	11
O=C(CSc1nc2ccccc2[nH]1)Nc1ccc(N2CCOCC2)cc1	0.6	14*	25*	-16	13*	13*	17*	15	8	12	13
CC1OC(=O)C(C)C1CC(O)[C@](C)(O)C1CC[C@@]2(O)C3=CC(=O)C4CC(O)C(O)C[C@]4(C)C3CC[C@]12C (stereo partly specified)	0.67	·	·	·	·	·	·	·	·	·	·
O=C(CSc1ccc(-c2ccccn2)nn1)Nc1ccc(F)c(F)c1	0.69	14*	14*	17	8	7	9.7*	7	·	·	·
CN(C)c1ccc(O)c2c1CC1CC3[C@@H](N(C)C)C(=O)C(C(N)=O)=C(O)[C@]3(O)C(=O)C1=C2O (stereo partly specified)	·	102*	99*	149*	99*	99*	98*	100*	93*	103*	103*
COc1ccc2nc(NC(=O)CCNC(=O)c3ccco3)sc2c1	0.58	14*	16*	-9	12*	14*	12*	14	8	12	11
CC1CCc2cc(F)cc3c(=O)c(C(=O)O)cn1c23 (stereo unspecified)	0.062*	100*	100*	56*	100*	99*	31*	100*	102*	103*	102*
COc1cc(NC(=O)CSc2ccc(-c3ccccn3)nn2)cc(OC)c1	0.7	14*	13*	0	13*	10	11*	11	6	5	10
Cc1cc(SCC(=O)NN=Cc2ccc(O)cc2O)c(C)cc1Br	0.7	·	·	·	·	·	·	·	·	·	·
CCn1cc(C(=O)O)c(=O)c2cc(F)c(N3CCN(C(=S)NC(=O)c4ccccc4Br)CC3)cc21	0.067*	99*	97*	11	94*	103*	22*	102*	101*	102*	102*
C[C@H]1c2cccc(O)c2C(=O)C2C(=O)C3(O)C(=O)C(C(N)=O)C(=O)[C@@H](N(C)C)[C@@H]3[C@@H](O)[C@@H]21 (stereo partly specified)	·	100*	100*	148*	98*	100*	100*	101*	99*	100*	101*
COc1cccc(C(=O)NC2C(=O)N3C(C(=O)O)=C(COC(C)=O)CSC23)c1 (stereo unspecified)	·	0	1	0	1	·	·	·	·	·	·
CCN(CC)c1ccc(/C=N/NC(=O)c2nnn(-c3nonc3N)c2C(C)C)c(O)c1	·	20*	27*	-32	11*	11	16*	7	6	9	8
O=C(N/N=C/c1c(O)ccc2ccccc12)c1ccc(Br)o1	·	23*	21*	-10	16*	15*	17*	11	·	·	·
O=[N+]([O-])c1ccc(C=NN=Cc2ccc([N+](=O)[O-])o2)o1	0.56	·	·	·	·	·	·	·	·	·	·
O=C(CNc1cccc([N+](=O)[O-])c1)N/N=C/c1ccc([N+](=O)[O-])o1	·	33*	82*	2	18*	102*	16*	60*	14*	12	66*
Nc1ncnc2c1nc(N1CCCCC1)n2C1OC(CO)C(O)C1O (stereo unspecified)	0.68	·	·	·	·	·	·	·	·	·	·
O=C(NN=C/C=C/c1ccccc1)NC1CCCCC1	0.64	·	·	·	·	·	·	·	·	·	·
CO[C@@]12[C@H](COC(N)=O)C3=C(C(=O)C(C)=C(N)C3=O)N1C[C@@H]1N[C@@H]12	·	14*	15*	4	3	77*	16*	70*	·	·	·
CN(C)CCN1C(=O)C(=O)C(=C(O)c2ccc(OCc3ccccc3)cc2)C1c1ccncc1 (stereo unspecified)	0.69	·	·	·	·	·	·	·	·	·	·
CN1CCN(c2c(F)cc3c(=O)c(C(=O)O)cn4c3c2OCN4C)CC1	0.07*	99*	99*	138*	99*	101*	100*	101*	102*	102*	103*
C=CCNC(=S)N/N=C(\C)c1ccccn1	·	30*	31*	-5	38*	31*	29*	25*	27*	34*	32*
CC1CCC[C@]2(CC(=O)c3cc(F)ccc3O2)C1 (stereo partly specified)	0.69	·	·	·	·	·	·	·	·	·	·
O=C(O)[C@]1(S(=O)(=O)c2ccccc2)CC2ON=C(c3cccc(Br)c3)C2C1 (stereo partly specified)	0.71	·	·	·	·	·	·	·	·	·	·
C#CCOCCOCCOCCNc1nc(N2CCN(C(=O)CCCCCCCCCCNC(=O)Cn3cc(CC(C)O)nn3)CC2)nc(N2CCN(C(=O)CCCCCCCCCCNC(=O)C(CCCCN)n3cc(CCCC(=O)O)nn3)CC2)n1 (stereo unspecified)	0.67	·	·	·	·	·	·	·	·	·	·
SMILES	E coli growth-1	E coli growth-2	AddAB inh	Tat transport	phage Ecoli inh	AddAB conf	RecBCD counter	bact viab count	RecBCD conf	Ecoli viability	AddAB counter
C[C@H]1COc2c(N3CCN(C)CC3)c(F)cc3c(=O)c(C(=O)O)cn1c23	·	99*	98*	148*	100*	102*	101*	102*	104*	106*	106*
CC1=NN(C(N)=S)C(=O)C1N=Nc1c(C)cc(C)cc1C (stereo unspecified)	0.7	8	1	-5	2	·	·	·	·	·	·
COc1ccc(C=NNC(=S)Nc2c(C)n(C)n(-c3ccccc3)c2=O)cc1OC	0.67	·	·	·	·	·	·	·	·	·	·
CCn1cc(C(=O)O)c(=O)c2cc(F)c(N3CCN(C(=S)NC(=O)c4cccc(F)c4)CC3)cc21	0.071*	99*	98*	4	42*	100*	100*	100*	101*	101*	101*
CC(CC(=O)NCc1ccco1)=NNC(=O)COc1ccc(C)cc1	0.69	·	·	·	·	·	·	·	·	·	·
CCC(=O)N1CCN(c2ccc(NC(=O)c3ccc([N+](=O)[O-])o3)cc2Cl)CC1	0.65	·	·	-3	6	·	·	·	·	·	·
Cc1cccc(NC(=O)c2ccc([N+](=O)[O-])o2)n1	0.53*	38*	30*	-24	16*	100*	13*	40*	7	10	61*
Cn1c(-c2ccccc2)cc(=O)cc1-c1ccccc1	·	·	·	·	2	·	·	·	·	·	·
N#Cc1c(-c2ccccc2)ccn(Cc2cccc(Cl)c2)c1=O	0.69	16*	21*	-4	15*	27*	16*	19	6	9	15
